In PubChem BioAssay (NCATS):
Inconclusive results are not listed. Calls of active or inactive are those of the source. The call rests on the fitted dose curve; in most records, active means well fitted cell-killing curve with a large enough effect; inconclusive means small, poorly fitted or top-dose-only effect, or effect the other way; inactive means no such curve, though single readings can be large or run the other way.

Assay: Quantitative High-Throughput drug screen in 47 multiple myeloma cell lines against the NCATS MIPE library collection: L363_DSMZ cell viability assay (AID 1918984); further: nearly all actives have a fitted effect of over 40% in size
Conditions: L363 myeloma viability, CellTiter-Glo ATP luminescence, 48 h; series mostly up to 45.8 µM
Text: PI: Beverly A. Mock Ph.D.
Laboratory of Cancer Biology and Genetics,
Center for Cancer Research, National Cancer Institute,
National Institute of Health, Bethesda, Maryland
Drug resistance and disease progression are common in multiple myeloma (MM) patients, underscoring the need for new therapeutic combinations. […] We hypothesized that effective combinations would reduce MYC expression and enhance p16 activity. […] These preclinical data identify potentially useful drug combinations for evaluation in drug-resistant MM and reveal potential mechanisms of combined drug sensitivity.
Described herein is the primary MIPE qHTS used to cherrypick compounds. Validated compounds were then further tested for potential synergistic activiy.
[1] Peat TJ, Gaikwad SM, Dubois W, Gyabaah-Kessie N, Zhang S, Gorjifard S, Phyo Z, Andres M, Hughitt VK, Simpson RM, Miller MA, Girvin AT, Taylor A, Williams D, D'Antonio N, Zhang Y, Rajagopalan A, Flietner E, Wilson K, Zhang X, Shinn P, Klumpp-Thomas C, McKnight C, Itkin Z, Chen L, Kazandijian D, Zhang J, Michalowski AM, Simmons JK, Keats J, Thomas CJ, Mock BA. Drug combinations identified by high-throughput screening promote cell cycle transition and upregulate Smad pathways in myeloma. Cancer Lett. 2023 Aug 1;568:216284. doi: 10.1016/j.canlet.2023.216284. Epub 2023 Jun 24. PMID: 37356470; PMCID: PMC10408729.
SEQUENCE No. (e.g., 1, 2, 3, etc.); […] (e.g., Cells, Incubation, Reagent, etc.); VALUE and DESCRIPTION.
1; Cells; 5 uL; white, solid bottom 1536-well Greiner assay plate.
2; Compounds; 23 nL; Kalypsis pin tool (Wako USA) equipped with a 1536-well pin head to transfer to the assay plates.
3; Incubation; 48 hours; 37C incubation.
4; Reagent;5uL; CellTiter Glo (Promega).
5; Detector; 425V; Luminescence; Viewlux PerkinElmer.
NOTES (numbers refer to Sequence numbers above)
1. The cell-based screening methods employed in this study were like those previously published. Briefly, the corresponding myeloma cell lines were screened in 1,536-well plates with 500 cells, 5-uL per well for inhibition of cell viability (assessed by measuring ATP levels with CellTiterGlo).
2. NCATS MIPE 4.0 library of approved and investigational drugs were added using the Kalypsis pin tool. Wells treated with DMSO only for 100% viability and media only for 0% viability were used as controls.
3. The assay plates were covered and incubated for 48 hours in a 37C, 5% CO2 incubator with controlled humidity.
4. After 48 hours, CellTilter-GloTM luminescent substrate mix (Promega) reagent was added to the assay plate and plates we incubated for 5 min at room temperature.
5. Signal was measured as median relative luminescence units on a ViewLux (PerkinElmer) multiplate reader.
[1] Heske CM, Davis MI, Baumgart JT, Wilson K, Gormally MV, Chen L, Zhang X, Ceribelli M, Duveau DY, Guha R, Ferrer M, Arnaldez FI, Ji J, Tran HL, Zhang Y, Mendoza A, Helman LJ, Thomas CJ. Matrix Screen Identifies Synergistic Combination of PARP Inhibitors and Nicotinamide Phosphoribosyltransferase (NAMPT) Inhibitors in Ewing Sarcoma. Clin Cancer Res. 2017 Dec 1;23(23):7301-7311. doi: 10.1158/1078-0432.CCR-17-1121. Epub 2017 Sep 12. PMID: 28899971; PMCID: PMC6636827.
Potency means the concentration at half of the fitted maximal effect.

SMILES | Potency
O=C1NC(=O)C(=Cc2ccc3nccnc3c2)S1 | 0.115 µM (active)
O=C(O)c1ccccc1C(=O)Nc1ccc(-c2ccccc2)cc1 | inactive
OC[C@H]1O[C@@H](n2cnc3c2NC=NC[C@@H]3O)C[C@H]1O | inactive
Nc1ncnc2c1nc(Cl)n2[C@@H]1O[C@H](CO)[C@@H](O)[C@@H]1O | 20.9 µM (active)
CC=CCC=CCCC(=O)[C@H]1O[C@@H]1C(N)=O | 18.7 µM (active)
CC(C)(C)Cn1c(N)nc2ccc(-c3[nH]c(C(C)(C)C)nc3-c3ccc(F)cc3)nc21 | inactive
CCCCCNC(=O)N1CCC(CN(Cc2ccc(Cl)cc2)Cc2ccc([N+](=O)[O-])s2)C1 (stereo not given) | 20.9 µM (active)
CC=C(C)C(=O)O[C@H]1C(C)=C[C@]23C(=O)[C@@H](C=C(CO)[C@@H](O)[C@]12O)[C@H]1[C@@H](C[C@H]3C)C1(C)C | 4.69 µM (active)
CC(C)(C(=O)NCC(F)(F)C(F)(F)F)C(=O)N[C@@H]1C(=O)Nc2ccccc2-c2ccccc21 | 3.72 µM (active)
CS(=O)(=O)N(Cc1ccco1)CC(O)Cn1c2ccccc2c2ccccc21 (stereo not given) | inactive
NC(=O)c1cccc(-c2cc(Nc3ccc(OC(F)(F)F)cc3)ncn2)c1 | 8.33 µM (active)
CCCCCCCCCCCC1=C(O)C(=O)C=C(O)C1=O | 0.469 µM (active)
NC1CCC(Nc2nc(Nc3ccc(C(=O)N4CCCCC4)cc3)c3ncn(-c4cccc(F)c4)c3n2)CC1 (stereo not given) | inactive
COc1ccc(-c2oc3c(CC=C(C)C)c(OC4O[C@H](CO)[C@@H](O)[C@H](O)[C@@H]4O)cc(O)c3c(=O)c2OC2O[C@@H](C)[C@H](O)[C@@H](O)[C@@H]2O)cc1 (stereo not given in full) | 13.2 µM (active)
Cc1c[nH]c(C=C2C(=O)Nc3ccccc32)c1CCC(=O)O | inactive
O=c1cc(-c2ccccc2)oc2cc(O)c(O)c(O)c12 | inactive
CC(=O)N(C)C1(c2ccccc2)CCN(CCC[C@]2(c3ccc(Cl)c(Cl)c3)CCCN(C(=O)c3ccccc3)C2)CC1 | 5.9 µM (active)
O=C(NCc1ccncc1)C12C[C@H]3C[C@@H](C1)CC(c1ccc(Cl)cc1)(C3)C2 | 5.26 µM (active)
COc1ccc(-c2nc(N3CCOCC3)c3sc(CN(C)c4ncc(C(=O)NO)cn4)cc3n2)cn1 | 0.001 µM (active)
CC=CC(=O)N(CC)c1ccccc1C | inactive

SMILES | Potency
CC(C)C[C@H](CC(=O)O)C(=O)N[C@@H](Cc1c[nH]c2ccccc12)C(=O)N[C@@H](C)c1ccccc1 | inactive
O=c1[nH]cnc2c1ncn2[C@H]1CC[C@@H](CO)O1 | inactive
NS(=O)(=O)c1ccc(NC2=CC(=O)c3ccccc3C2=O)cc1 | 1.66 µM (active)
Cc1c(O)cccc1C(=O)N[C@@H](CSc1ccccc1)[C@H](O)CN1C[C@H]2CCCC[C@@H]2C[C@@H]1C(=O)NC(C)(C)C | 20.9 µM (active)
COc1ccc2cccc(CCNC(C)=O)c2c1 | inactive
O=C(NCc1ccccc1)c1csc(Nc2ccncn2)n1 | 10.5 µM (active)
Cc1ccc(/C=N/NC(=O)c2ccccc2Oc2ccccc2)o1 | inactive
CN1CCN(CCOc2cc(OC3CCOCC3)c3c(Nc4c(Cl)ccc5c4OCO5)ncnc3c2)CC1 | 14.8 µM (active)
CC(C)C(=O)Nc1ncc(-c2cc(C(F)F)nn2-c2c(Cl)cccc2Cl)s1 | 8.33 µM (active)
Cc1ccc(C(C)(O)c2nc3ccccc3s2)c(C)c1 (stereo not given) | inactive
O=C(CCc1ccc(O)cc1)c1c(O)cc(O)cc1O[C@@H]1O[C@H](CO)[C@H](O)[C@H](O)[C@H]1O | inactive
COC1CCC(N(C(=O)C2CCC(C)CC2)c2cc(C3=CCCCC3)sc2C(=O)O)CC1 (stereo not given) | inactive
Cc1cccc(Nc2nc(-c3ccncc3)cs2)c1 | 18.7 µM (active)
O=C(NOCC(O)CO)c1cc(Br)c(F)c(F)c1Nc1ccc(I)cc1F (stereo not given) | inactive
CC(C)OC(=O)C(C)(C)Oc1ccc(C(=O)c2ccc(Cl)cc2)cc1 | inactive
CC(=O)Oc1cc2c(s1)CCN(C(C(=O)C1CC1)c1ccccc1F)C2 (stereo not given) | 0.935 µM (active)
CO[C@H]1C=CO[C@@]2(C)Oc3c(C)c(O)c4c(O)c(c5c(c4c3C2=O)NC2(CCN(CC(C)C)CC2)N=5)=NC(=O)C(C)=CC=C[C@H](C)[C@H](O)[C@@H](C)[C@@H](O)[C@@H](C)[C@H](OC(C)=O)[C@H]1C | inactive
O=C1NC(=O)C(=Cc2ccc(-c3ccc(F)cc3)o2)S1 | 3.72 µM (active)
NC1=N[C@@]2(c3cc(NC(=O)c4ccc(F)cn4)ccc3F)COC[C@@H]2CS1 | 0.418 µM (active)
N#CC1(c2ccc(NC(=O)c3cccnc3NCc3ccncc3)cc2)CCCC1 | inactive
